# From PubChem BioAssay
# Sfp inh = Sfp phosphopantetheinyl transferase inhibition; Q9F4F7; Biochemical Sfp PPTase activity, qHTS; Potency, µM, for the others: largest response in the series, negative = inhibition, most hits filed as inhibitors; 310,000 compounds, 3.5% hits; AID 1490;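 also: the enzyme is Sfp with the accession as filed and its product quenches rhodamine fluorescence; 0% = enzyme reaction without inhibitor and -100% = no enzyme wells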
#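 Fluorescence-quenching assay: 15 nM Sfp-PPTase preincubated 15 min at room temperature with compound, then 5 uM rhodamine-CoA and 12.5 uM BHQ-2-labelled YbbR peptide added. Fluorescence (ex 525/em 598 nm) read at start and after 30 min; difference gives rate.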
# JMJD2A Tudor inh = JMJD2A Tudor domain (human) inhibition; O75164; AlphaScreen JMJD2A-Tudor / H3K4me3 peptide binding; Potency, µM (doses to about 114 µM), for the others: top-dose activity change, negative = inhibition, usual class: inhibitors; 390,000 compounds, 4.4% hits; also: % is scaled to controls: 0 for no effect and ±100 for the full control effect; nearly all actives have a fitted effect of over 50% in size
# G9a block = inhibitors of human histone lysine methyltransferase G9a. G9a H3K9 monomethylation, AlphaScreen, 2 h. Potency, µM (top dose mostly 102 µM), without a hit: top-dose activity, negative = inhibition, hits mostly inhibitors. 350,000 compounds, 8.8% hits; also: % is scaled to controls: 0 for no effect and ±100 for the full control effect; nearly all actives have a fitted effect of over 75% in size
#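 AlphaScreen read-out: biotin-H3K9 peptide (500 nM) methylation by 20 nM enzyme with 20 uM SAM, 2 h at room temperature after 15 min compound preincubation; anti-monomethyl H3K9 antibody plus donor/acceptor beads, 10 min dark.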
# HP1b binding inh = blocks HP1-beta chromodomain binding to methylated histone tails; P83916; AlphaScreen HP1-beta / biotin-H3K9me3 peptide binding; Potency, µM (top dose mostly 114 µM), for inactives: at the top dose activity change, negative = inhibition, most hits filed as inhibitors; 390,000 compounds, 0.56% hits; AID 540317; also: nearly all actives have a fitted effect of over 70% in size
#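 AlphaScreen: HP1-beta (50 nM) preformed 30 min with biotin-H3(1-18)K9me3 peptide (50 nM) in PBS pH 7.4, 0.01% Tween-20. Compound added for 30 min at RT, then streptavidin donor/nickel chelate acceptor beads (10 ug/mL) for 30 min.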
# BAZ2B block = blocks human BAZ2B; AlphaScreen BAZ2B-H3K14Ac peptide displacement; 360,000 compounds, 4.4% hits; Q9UIF8; Potency, µM (doses to about 114 µM), for the others: at the top dose activity change, negative = inhibition, most hits filed as inhibitors; also: % is scaled to controls: 0 for no effect and ±100 for the full control effect; nearly all actives have a fitted effect of over 60% in size
# Target sequence (Q9UIF8 whole entry, looked up): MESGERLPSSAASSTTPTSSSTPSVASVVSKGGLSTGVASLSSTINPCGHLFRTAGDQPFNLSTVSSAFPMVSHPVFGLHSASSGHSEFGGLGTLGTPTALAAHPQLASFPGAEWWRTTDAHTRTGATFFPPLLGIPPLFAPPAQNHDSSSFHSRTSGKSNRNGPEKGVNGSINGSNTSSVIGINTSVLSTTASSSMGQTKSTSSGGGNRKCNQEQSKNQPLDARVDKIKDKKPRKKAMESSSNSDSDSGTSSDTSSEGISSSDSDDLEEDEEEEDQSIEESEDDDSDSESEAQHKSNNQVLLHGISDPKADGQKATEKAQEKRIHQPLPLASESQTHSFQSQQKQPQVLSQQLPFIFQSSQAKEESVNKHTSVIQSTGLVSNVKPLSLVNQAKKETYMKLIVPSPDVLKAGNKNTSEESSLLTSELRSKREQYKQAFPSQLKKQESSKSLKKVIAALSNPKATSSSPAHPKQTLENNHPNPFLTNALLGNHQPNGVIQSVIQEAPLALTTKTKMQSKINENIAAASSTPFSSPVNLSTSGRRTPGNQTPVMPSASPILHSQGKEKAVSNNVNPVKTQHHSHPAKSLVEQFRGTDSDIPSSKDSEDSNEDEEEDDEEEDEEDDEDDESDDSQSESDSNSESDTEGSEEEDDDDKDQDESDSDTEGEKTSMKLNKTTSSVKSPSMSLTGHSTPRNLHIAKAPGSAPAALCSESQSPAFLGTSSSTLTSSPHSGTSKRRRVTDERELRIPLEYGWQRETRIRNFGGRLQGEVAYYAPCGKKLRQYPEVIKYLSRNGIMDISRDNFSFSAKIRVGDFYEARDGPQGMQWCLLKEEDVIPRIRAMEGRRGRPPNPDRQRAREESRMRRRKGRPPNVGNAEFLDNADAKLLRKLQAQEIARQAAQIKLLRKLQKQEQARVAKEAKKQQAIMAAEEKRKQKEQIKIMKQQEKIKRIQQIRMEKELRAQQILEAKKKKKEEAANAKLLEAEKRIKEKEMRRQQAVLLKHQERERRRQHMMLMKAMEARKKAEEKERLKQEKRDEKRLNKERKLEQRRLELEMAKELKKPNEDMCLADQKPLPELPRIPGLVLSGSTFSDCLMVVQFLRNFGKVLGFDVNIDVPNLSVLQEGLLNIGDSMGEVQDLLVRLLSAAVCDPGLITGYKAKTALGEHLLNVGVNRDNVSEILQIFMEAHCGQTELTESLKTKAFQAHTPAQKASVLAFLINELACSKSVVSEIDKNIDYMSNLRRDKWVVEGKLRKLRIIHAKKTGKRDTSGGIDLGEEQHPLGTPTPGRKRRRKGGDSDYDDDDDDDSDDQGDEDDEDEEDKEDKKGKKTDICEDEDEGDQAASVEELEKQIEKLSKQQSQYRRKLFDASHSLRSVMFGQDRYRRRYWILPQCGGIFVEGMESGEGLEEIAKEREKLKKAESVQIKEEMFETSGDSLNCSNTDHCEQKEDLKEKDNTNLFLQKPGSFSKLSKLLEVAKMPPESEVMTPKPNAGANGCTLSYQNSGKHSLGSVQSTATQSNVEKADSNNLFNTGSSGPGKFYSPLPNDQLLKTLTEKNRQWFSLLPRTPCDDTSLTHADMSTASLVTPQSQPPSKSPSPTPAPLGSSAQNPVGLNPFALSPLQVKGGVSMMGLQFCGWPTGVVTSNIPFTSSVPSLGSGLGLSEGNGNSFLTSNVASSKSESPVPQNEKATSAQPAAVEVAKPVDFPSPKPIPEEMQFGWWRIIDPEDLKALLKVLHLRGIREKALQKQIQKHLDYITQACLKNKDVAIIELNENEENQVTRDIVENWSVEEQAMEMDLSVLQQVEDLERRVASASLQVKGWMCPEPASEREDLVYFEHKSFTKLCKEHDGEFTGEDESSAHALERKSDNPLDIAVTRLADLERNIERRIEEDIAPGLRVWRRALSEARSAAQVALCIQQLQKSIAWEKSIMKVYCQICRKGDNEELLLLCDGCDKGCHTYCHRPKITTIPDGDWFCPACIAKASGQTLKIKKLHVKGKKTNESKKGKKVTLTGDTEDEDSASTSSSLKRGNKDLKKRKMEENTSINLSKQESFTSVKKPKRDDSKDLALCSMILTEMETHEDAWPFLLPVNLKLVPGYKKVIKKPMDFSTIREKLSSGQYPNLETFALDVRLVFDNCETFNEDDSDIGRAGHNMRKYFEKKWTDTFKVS
#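 Compounds, titrated to a top concentration of 110 uM, were incubated 30 min at room temperature with preformed BAZ2B/acetyl-K14 H3 peptide complex (50 nM each). Proximity signal was measured by AlphaScreen after 20 min with beads.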
# * = called active by the depositor; ? = inconclusive; nt = no result shown; [ ] = remark or other dose. Hits are enriched below; roughly 12% of the tested compounds scored in any of these assays. Calls follow the shape of the dose curve; as a rule, active = well fitted curve in the direction sought with a large enough effect; inconclusive = small, poorly fitted or top-dose-only effect, or another doubt; inactive = no such curve, though single readings can be large; an effect the other way counts as inactive or inconclusive. Potency is read from the fitted curve at half-maximal effect.
SMILES,Sfp inh,JMJD2A Tudor inh,G9a block,HP1b binding inh,BAZ2B block
O=C1CN(C(=O)CN2C(=O)NC(c3ccccc3)(c3ccccc3)C2=O)c2ccccc2N1,nt,-16%,nt,25%,nt
COc1cccc(CN2CCN(c3ncccn3)CC2)c1OC,-20%,28µM*,?,?,50µM*
CCOc1cc(N2CCOCC2)c(OCC)cc1NC(=O)c1c(C)noc1C,nt,-16%,16µM*,18%,-2%
O=C(O)c1ccc(N/N=C/c2cc3cc4c(cc3nc2Cl)OCCO4)cc1,3%,-29%,?,10%,79µM*
O=C(Nc1ccc2ccccc2c1)C(=O)C1C(=O)Nc2ccccc21 (centres undefined),-12%,nt,nt,nt,-2%
CC1CCN(C(=S)NC(=O)c2cccs2)CC1,5%,-10%,45µM*,23%,-19%
CC(=O)NC(c1ccc(C(C)C)cc1)c1ccc2cccnc2c1O (centres undefined),6%,56µM*,20%,35%,?
Cc1ccc(C(=O)Oc2oc(-c3ccccc3)nc2C=Nc2ccc(N(C)C)cc2)cc1,?,-15%,61%[59 µM],37%,46%
Cc1ccc(Cl)c(NC(=S)N(CCCN2CCOCC2)Cc2ccco2)c1,?,?,?,-2%,?
COc1ccc(C2Oc3nc(SC)nnc3-c3ccccc3N2C(C)=O)cc1 (centres undefined),nt,-9%,-4%[59 µM],14%,-11%
C(=N\Nc1ncnc2ccccc12)/c1ccccc1,-22%,-11%[11.4 µM],-3%,11%,?
CC(=O)Nc1ccc(-c2nnc(SCC(=O)Nc3ccc4c(c3)oc3ccccc34)n2C)cc1,-3%,100µM*,32%[0.501 µM],44%,1%[57.1 µM]
Cc1cccc(C)c1NC(=S)NC(=O)c1ccc(Br)o1,6%,-13%[11.4 µM],40µM*,-14%,?
COc1ccc(N2CCN(c3cc(C)nc4ccc(OC)cc34)CC2)cc1,-13%,45µM*,50µM*,?,32µM*
Cc1onc(-c2ccccc2)c1C(=O)N(Cc1ccco1)Cc1cccs1,40µM*,-27%,?,19%,-16%
CCNC(=S)NCCN1CCCCC1,10%,1%,-10%,53%,-3%
COc1cc(/C=N/N2C(=O)CSC2=S)cc(Br)c1O,-6%,45µM*,45µM*,?,40µM*
CCOc1cccc(NC(=O)C(Cc2cccs2)c2nn[nH]n2)c1 (centres undefined),?,-1%,56µM*,12%,?
CC1=CC(C)=Nc2ccccc2N1,-6%,-13%,40µM*,20%,?
O=C(NNC(=O)c1cnccn1)c1cccc([N+](=O)[O-])c1,2.5µM*,-28%,0.56µM*,14%,2%
CCCCC1(Cc2ccc([N+](=O)[O-])cc2)C(=O)N(c2ccccc2)N(c2ccccc2)C1=O,20%,-10%,?,?,-8%
O=c1cc(CSc2ccccc2)nc(-c2ccncc2)[nH]1,16%,3%,1%,7%,-18%
O=C1/C(=C\c2ccco2)SC(=S)N1C1CCS(=O)(=O)C1 (centres undefined),32µM*,56µM*,nt,?,40µM*
Cc1nn(C)c2c1c(C(F)(F)F)cc(=O)n2C(C)C(=O)NCCC(C)C (centres undefined),nt,-16%,-7%[59 µM],10%,-16%
CCN(c1ccc(OC)cc1)S(=O)(=O)c1nnc(NC(=O)c2ccccc2Cl)s1,19%,-10%,6%[59 µM],34%,-19%
SMILES,Sfp inh,JMJD2A Tudor inh,G9a block,HP1b binding inh,BAZ2B block
CCCn1c(=N)c(C(=O)NC2CCCC2)cc2c(=O)n3cc(C)ccc3nc21,nt,-9%,4%[59 µM],15%,-10%
Cc1ccc(/C=N/NC(=O)c2ccccc2OCc2cccc(Br)c2)o1,-20%,-36%,25µM*,?,-39%
CCCCN(C(=O)c1cccc(-n2cccc2)c1)c1c(N)n(CCC)c(=O)[nH]c1=O,nt,14µM*,4%[0.501 µM],79µM*,45µM*
Clc1ccc(-c2c[n+]3c(n2-c2ccccc2)SCC3)cc1,0%,-6%,56µM*,31%,-9%
Nc1scc2c(C(=O)N/N=C/c3ccc(Cl)cc3)nn(-c3ccccc3)c(=O)c12,14µM*,45µM*,?,-24%,?
CC1(C)Cc2sc3c(=O)[nH]c(=S)[nH]c3c2CO1,28µM*,?,nt,24%,?
Cc1ccc(NC(=O)CSc2nc(N)c3c4c(sc3n2)CSC(C)(C)C4)cc1,11%,-9%,19%[59 µM],16%,-34%
O=C(COC(=O)c1c(F)cccc1F)Nc1ccc2c(c1)OCO2,nt,-13%,-23%,-2%,3%
COc1cccc(C2C(C(=O)Nc3ccc(Cl)cc3)=C(C)Nc3nc4ccccc4n32)c1OC (centres undefined),nt,-25%,0%[59 µM],33%,0%
COC(=O)c1nn(C23CC4CC(CC(C4)C2)C3)c2c1C(=O)N(c1ccc(F)cc1)C2=O,10%,-11%,34%[12.7 µM],24%,-5%
CC(C)[C@H](NC(=O)OCc1ccccc1)C(=O)OCC(=O)NCc1ccco1,nt,?,nt,-17%,nt
COc1cccc(NS(=O)(=O)c2ccc3c(c2)CCCN3C(=O)C2CCC2)c1,nt,-4%,-3%[59 µM],7%[57 µM],-1%
COc1ccc(-n2c3c(cc(-c4nc(-c5ccc(C)cc5)cs4)c2=O)C(=O)CC(C)(C)C3)cc1,nt,3%,2%[59 µM],76%,7%
COCC(=O)c1[nH]c2ccccc2c1C,26%,-1%,?,41%,-7%
COc1cc(OC)c2c(-c3ccccc3)cc(=O)oc2c1C(CC(=O)N1CCOCC1)c1ccc2c(c1)OCO2 (centres undefined),-3%,?,5%[59 µM],1%,-29%
Cc1cc(C)c(C)c(S(=O)(=O)ON2C(=O)c3ccccc3C2=O)c1C,22µM*,89µM*,7.9µM*,-32%,-39%
COc1ccc(C)cc1NC(=O)c1ccccc1N(C)S(=O)(=O)c1ccccc1,7%,-10%,nt,18%,-4%
O=c1c2c(nc3n1CCCCC3)sc1c(O)c(Br)ccc12,-22%,-18%,1.8µM*,-5%,-4%
COc1ccc2ccc(O)c(CN(C)CC(=O)Nc3ccccc3C(F)(F)F)c2c1,-9%,?,7.9µM*,-20%,-13%
[O-][N+](=Cc1ccccc1)c1ccc(Cl)cc1,nt,-22%,nt,1%,nt
O=C(/C=C/c1ccc(O)c([N+](=O)[O-])c1)c1ccc2ccccc2c1,-7%,?,?,-30%,?
O=C(c1cc(-c2ccncc2)nc2ccccc12)N1CCN(Cc2ccccc2)CC1,nt,-29%,nt,-6%,nt
CN1CCC(N(C)C(=S)NC(=O)c2cc(-c3cccc(Br)c3)nc3ccccc23)CC1,-19%,13µM*,?,-11%,?
Cc1cc(C)n2c(SCC(=O)N(C)C3CCS(=O)(=O)C3)nnc2n1 (centres undefined),-8%,-11%,10%[0.0925 µM],50%,-2%
O=C(CN1CCN(S(=O)(=O)c2ccc(Br)cc2)CC1)N/N=C/c1ccc(Br)s1,3%,-35%,3%[59 µM],-5%,?
CC(C)C(NC(=O)c1cccs1)C(=O)NC1CCCCC1 (centres undefined),11%,0%,nt,37%,6%
